Reference: PubChem BioAssay AID686978 (National Center for Advancing Translational Sciences (NCATS), 2013)
Screen size: about 420,000 compounds; about 64,000 (15%) were called active. Not shown: some 27% with an inconclusive outcome. Only a sample is shown. Values without a mark were called inactive. Calls follow the shape of the dose curve; as a rule, active = well fitted inhibition curve with a large enough effect; inconclusive = small, poorly fitted or top-dose-only effect; inactive = flat fitted curve, though single readings scatter.

test: qHTS for Inhibitors of human tyrosyl-DNA phosphodiesterase 1 (TDP1): qHTS in cells in absence of CPT; conditions: DT40 Tdp1-/- hTDP1 cells, no CPT, ATP luminescence, 48 h; activity change, negative = growth inhibition: at 46.2 µM (top of the series); also: nearly all actives have a fitted effect of over 55% in size
Outline: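 Cells were dispensed at 400 per well, compounds added by pin tool, plates incubated ≥48 hr at 37 °C, then CellTiter-Glo added for 30 min at room temperature before luminescence reading. Line: DT40 Tdp1-/- complemented with hTDP1; camptothecin omitted.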
% is scaled to controls: 0 for no effect and ±100 for the full control effect; potency is read from the fitted curve at half-maximal effect.

SMILES | Potency | activity change, negative = growth inhibition [%]
CCc1ccccc1NC(=O)CSc1nnc([C@@H](NC(=O)OC(C)(C)C)C(C)CC)o1 (stereo partly drawn) |  | -10
COc1ccc(/C=C/C(=O)c2ccc(NS(=O)(=O)c3ccc(C)cc3)cc2)cc1O | 20.6 µM (active) | 
O=C(O)c1ccccc1-c1cccc2nncn12 |  | -7.8
O=C(NNS(=O)(=O)c1ccc(F)cc1)c1cnccn1 |  | -10
COc1ccccc1C(=O)NCc1nnc(SC(C)C(=O)Nc2nccs2)n1C (stereo not drawn) |  | 21.3
CCCCN1C(=O)/C(=C(/C#N)C(N)=O)c2ccccc21 |  | -2.74
Cc1ccc(C)c(S(=O)(=O)N(C)c2ccc(OC(=O)C3CCN(C(=O)c4ccc(F)cc4)CC3)cc2)c1 |  | -22.1
CCOc1ccc(N/C=C/C(=O)c2cc(OC)c(OC)c(OC)c2)cc1 | 6.51 µM (active) | 
CCCCn1c(SCC(=O)N2CCOCC2)nc2c1c(=O)n(C)c(=O)n2C |  | -17.5
Cc1ccc(Cl)cc1N1CCN(S(=O)(=O)c2cc3[nH]c(=O)c(=O)[nH]c3cc2C)CC1 |  | -0.246
O=c1[nH]c(CSc2ncc(-c3ccc(F)cc3)n2Cc2ccco2)nc2ccccc12 | 20.6 µM (active) | 
CN1CCN(c2ncc3c(n2)CC(c2ccccc2F)CC3=O)CC1 (stereo not drawn) | 18.4 µM (active) | 
COc1ccc(CCNC(=O)CC2SC(=Nc3cc(C)cc(C)c3)NC2=O)cc1OC (stereo not drawn) |  | -23.3
Nc1ccc2nn(-c3ccc(Cl)cc3)nc2c1 | 9.2 µM (active) | 
CC(=O)NC(=O)c1ccccc1O |  | -3.97
O=C(CN1C(=O)NC2(CCCCCC2)C1=O)Nc1ccc([N+](=O)[O-])cc1 | 18.4 µM (active) | 
CCNC(=O)CN(c1ccc(C)cc1)S(=O)(=O)c1ccc(SC)cc1 |  | -23.1
CS(=O)(=O)NCc1ccc(C(=O)NCc2ccccc2)cc1 |  | -11.1
CN(CC(=O)NNC(=O)CNC(=O)c1ccccc1Cl)S(=O)(=O)c1ccc(Cl)cc1 |  | -14.8
O=C(/C=C/[C@H]1O[C@@H](n2ccc(=O)[nH]c2=O)[C@H](O)[C@@H]1O)NCc1ccccn1 |  | 2.77
CN1CCN(C(=O)c2ccc(-c3ccc(Br)cc3)o2)CC1 |  | -18.3
CCOc1ccc(NC(=S)N2CCC(N(C)CC3CCCO3)CC2)cc1 (stereo not drawn) |  | 1.02
CC(O)c1nc2ccccc2n1Cc1ccc([N+](=O)[O-])cc1 (stereo not drawn) |  | 9.29
COc1ccc(C2=NOC3(CC(=O)N(c4ccc(Cl)cc4)C3=O)C2)c(OC)c1 (stereo not drawn) |  | -5.65
CCCCN(C(=O)c1ccc(S(=O)(=O)N2CCOCC2)cc1)C1CCS(=O)(=O)C1 (stereo not drawn) |  | 2.31
O=C(OCc1cn(-c2ccc(Cl)c(Cl)c2)nn1)c1ccccc1Cl |  | -0.626
O=C(CN1C(=O)/C(=C\c2ccc(C(F)(F)F)cc2)Sc2ccccc21)NCc1ccco1 | 13 µM (active) | 

SMILES | Potency | activity change, negative = growth inhibition [%]
Cc1cc(C)c2c(c1)c(C)cc1nnc(SCC(=O)NCc3ccco3)n12 |  | -3.12
O=[N+]([O-])c1ccc2[nH]c3c(c2c1)CCCC3O (stereo not drawn) |  | -21.5
CC(=O)Nc1ccc(S(=O)(=O)N2CCC(C(=O)NC3CC3)CC2)cc1 |  | 15.7
CC(=O)Nc1ccc(NC(=O)CSc2nnc(COc3ccccc3C)n2CC2CCCO2)cc1 (stereo not drawn) |  | -6.91
Cn1c(=O)c2c(nc(N/N=C/c3cccs3)n2Cc2ccc(Br)cc2)n(C)c1=O | 23.1 µM (active) | 
CCOc1cc(/C=N/NC(=O)c2ccc(CSc3nncn3C)cc2)ccc1OCC(=O)N1CCOCC1 |  | 13.3
COc1ccc(CCC(=O)N2CCN(S(=O)(=O)c3ccc(OC)cc3)CC2)cc1 |  | -32.4
O=S(=O)(c1ccccc1)c1nc(-c2ccc(Cl)cc2Cl)oc1N1CCCCC1 | 13 µM (active) | 
O=C(NC1CCCC1)C1c2ccccc2OCC(=O)N1CC(F)(F)F (stereo not drawn) |  | -22.1
O=C(Cc1ccccc1)Nc1cccc(C(=O)N/N=C/c2ccco2)c1 |  | -23.6
CC(=O)N1CCc2cc(Br)cc(S(=O)(=O)CCC(=O)Nc3c(C)n(C)n(-c4ccccc4)c3=O)c21 |  | -7.36
O=C(CCN1C(=O)c2ccccc2C1=O)Nc1cccc(F)c1 |  | 17.3
C/C(=N/OC(=O)c1c(-c2c(F)cccc2Cl)noc1C)c1cnccn1 |  | 23.1
Cc1cc(-c2ccc(C)c(S(=O)(=O)NC(C)Cc3ccco3)c2)on1 (stereo not drawn) |  | -4.97
C/C(=N/NC(=O)c1ccn(C)n1)c1ccncc1 |  | 14.9
COc1ccc(OC)c(S(=O)(=O)n2c([N+](=O)[O-])cnc2C)c1 |  | 6.38
COc1cccc(CNc2nccn(-c3ccc(OC)c(OC)c3)c2=O)c1 |  | -13.9
Fc1ccc(-c2nnc(CSc3nnc(-c4ccc5c(c4)OCO5)o3)o2)cc1 |  | 0.842
COC(=O)c1cc(NC(=O)C2C3C=CC(C3)C2C(=O)O)cc(C(=O)OC)c1 (stereo not drawn) |  | 3.17
CCCCCCn1cc(C(=O)O)c(=O)c2cc(F)c(N3CCCCC3)cc21 |  | 1.32
Cc1cc(C(=O)N2CCC(C(=O)O)CC2)c(C(F)(F)F)o1 |  | 5.7
C[C@H]1CN([C@@H](C)CO)S(=O)(=O)c2ccc(Br)cc2O[C@H]1CN(C)C(=O)c1cnccn1 |  | -0.338
CSc1nc(C)nc(C2CC2)c1C#N |  | -0.461
Cc1ccc(NC(=O)O/N=C/c2cccc([N+](=O)[O-])c2)cc1 |  | 11.3
O=C(NNS(=O)(=O)c1ccc(Cl)cc1)C1CCN(Cc2ccccc2)CC1 |  | -15.1
Cc1ccc(S(=O)(=O)N2CCCC2CO)cc1 (stereo not drawn) |  | 0.298
